From the supplement of paper PMC6555819 come the findings set out here.

The subject of the first test is PPARg DBDmut IVT, anti-PPARg (DBD mutation: PPARg1 K132A/R137A, NR concentration 270 nM). Description: PBM binding z-score (relative to random genomic background probes); higher = stronger binding; sequences stand for … in GC…GCGATTGACAGCGTAGAATGAAGG
An outline of the steps: (§1)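 Binding z-scores take random background probes as their reference. They come from custom Agilent 4×180K protein-binding microarrays incubated 1 h with ligand-free nuclear receptor dimers, with antibodies against each partner (one per run) detecting binding. Scanned fluorescence was regression-normalized.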
For the sequence CCTAGTGGGTCAGGAGGTCACACACCGGATATGA, the PBM binding z-score was found to be 0.445.

For the sequence CCTACTGGGCAAAAAAGGTCATTGATGCCGATAA, the PBM binding z-score was -0.686.

Take TCTAGTTCGTCACGGAGGTCACACACGACGGGTA: the PBM binding z-score was found to be 0.867.

The sequence CCTAGTTGGTCAAGGTCACGCACGCTATAGGTAC came in with a PBM binding z-score of 0.558.

On to ATATGTAGGTTAGCGGGGGTCATTCAGACTAGGC, for which the PBM binding z-score is 9.65.

In turn, CCTAGATGGTCAGGAGGTCACACACCGGATATGA yielded a PBM binding z-score of 0.0962.

CCTAGTTGGTCAGGAAGTCACACACCGGATATGA returned a PBM binding z-score of 0.0813.

For CGTCAAAGTTAAAGGTAACGTAACAGAAAGCAGC, the PBM binding z-score worked out at 0.594.

Regarding CCTACTGGGCCATTCAGAGGTCACTGATCATATG, the PBM binding z-score stood at 0.235.

Sequence TAGCCTCGGTCATTCAGGGGCCAGTATAGAAAGC displayed a PBM binding z-score of -0.322.

CAAACTAGGCCAAGGTCAAAGTCGGTTTGTGCCA: the PBM binding z-score stood at 0.266.

Sequence ATCGAAAGGTCGAGTTGAGTATAGAGAAAGGGAA yielded a PBM binding z-score of 0.196.

As to CGTCAAAGTTCAAGGTAAAGTAACAGAAAGCAGC, the PBM binding z-score came to 0.346.

In the case of TCTAGTTGGTCACGGGGGTCACACACGACGGGTA, the PBM binding z-score was 6.87.

On to CCTTACGGGTCACTTACAGGTTATAGCATTTGGA, for which the PBM binding z-score is 0.78.

The sequence CCTACTGGGCCATTCAGAGGTCATCGATCATATG had a PBM binding z-score of -0.27.

Regarding CAAAATAGGTCAAGAGGTCAAAGTCCGCTTCCCG, the PBM binding z-score was determined as 1.62.

Sequence TAGCCTAGGTCATGCGGGTCAGTATAGTGTCGGC registered a PBM binding z-score of -0.506.

GCTTACGGGTCAAAGGTTAAAGCATGAATAGAAT came in with a PBM binding z-score of 2.46.

For the sequence CGTCCAAGGTCAAAGGTCAGCGAAGAGATGACGG, the PBM binding z-score came to 0.832.

In turn, ATCGAAAGGTCGACGAGGTGAGAATACACCGTTT registered a PBM binding z-score of 1.17.

CGTCCAAGGGCAATGCTAGGTCAGTGAAAGCATT showed a PBM binding z-score of -1.04.

In the case of GCTTACGGGTCAAAAGTTATAGCATGAATAGAAT, the PBM binding z-score was determined as 1.18.

Sequence CCTACTGGGCCACGAAAGGTGATTGATTCAGTGA returned a PBM binding z-score of -0.709.

Sequence ATCGAAAGGTCGTGAGGTGAGTTTACAGAAAGGC showed a PBM binding z-score of 0.81.

In turn, TCTACTTGGTCACGGAGGTCACACACGACGGGTA showed a PBM binding z-score of 1.65.

Turning to TATACAGGATCAAAGGCCAGAGTACGAATGTCGA, the PBM binding z-score stood at 0.991.

CCTAGTTGGTCAAGGTCCCACACGCTATAGGTAC: the PBM binding z-score was determined as 0.474.

Regarding AGAATGGGGTTATTAAGATCAGGGAATTGCGGTC, the PBM binding z-score amounted to 1.55.

ATCGAAAGGTCGTGAAGTGAGTATACAGAAAGGC displayed a PBM binding z-score of 1.88.

GCTGCTAGGTCAGGTTGGTCAGCTAACGGGTACG yielded a PBM binding z-score of -0.959.

CCTTACGGGTCACTGACAGCTTATAGCATTTGGA came in with a PBM binding z-score of 0.264.

As for AGAATGAGGTTAGCAAAGATCAGGGAAACGCTTG, the PBM binding z-score came out at 0.613.

CCTAGTTGGTCAGGGGGTCACACACCGGATATGA had a PBM binding z-score of 4.19.

In the case of AGTCGGAGGACAAAGGTCAGAGCTACGCCAGTGA, the PBM binding z-score is -0.0334.

In the next test the test system is PPARg homodimer (NR concentration 180 nM). Described as above. An outline of the steps:
as §1
Regarding CCTAGTGGGTCAGGAGGTCACACACCGGATATGA, the PBM binding z-score was determined as 3.37.

In the case of CCTACTGGGCAAAAAAGGTCATTGATGCCGATAA, the PBM binding z-score is 2.27.

Take TCTAGTTCGTCACGGAGGTCACACACGACGGGTA: the PBM binding z-score stood at 6.1.

On to CCTAGTTGGTCAAGGTCACGCACGCTATAGGTAC, for which the PBM binding z-score came to 3.73.

Turning to ATATGTAGGTTAGCGGGGGTCATTCAGACTAGGC, the PBM binding z-score stood at 3.57.

With CCTAGATGGTCAGGAGGTCACACACCGGATATGA, the PBM binding z-score came out at 3.94.

As for CCTAGTTGGTCAGGAAGTCACACACCGGATATGA, the PBM binding z-score came to 1.03.

Turning to CGTCAAAGTTAAAGGTAACGTAACAGAAAGCAGC, the PBM binding z-score turned out to be 0.332.

CCTACTGGGCCATTCAGAGGTCACTGATCATATG registered a PBM binding z-score of 1.87.

TAGCCTCGGTCATTCAGGGGCCAGTATAGAAAGC yielded a PBM binding z-score of 0.0789.

In turn, CAAACTAGGCCAAGGTCAAAGTCGGTTTGTGCCA gave a PBM binding z-score of 1.87.

ATCGAAAGGTCGAGTTGAGTATAGAGAAAGGGAA came in with a PBM binding z-score of 1.65.

Sequence CGTCAAAGTTCAAGGTAAAGTAACAGAAAGCAGC yielded a PBM binding z-score of 2.5.

In the case of CTATGTAGGTGAAGGGGGTCATTCAGTTTGAAAG, the PBM binding z-score came to 2.81.

Sequence TCTAGTTGGTCACGGGGGTCACACACGACGGGTA came in with a PBM binding z-score of 4.67.

CCTTACGGGTCACTTACAGGTTATAGCATTTGGA returned a PBM binding z-score of 2.43.

Sequence CCTACTGGGCCATTCAGAGGTCATCGATCATATG yielded a PBM binding z-score of 5.67.

CAAAATAGGTCAAGAGGTCAAAGTCCGCTTCCCG had a PBM binding z-score of 5.84.

In turn, TAGCCTAGGTCATGCGGGTCAGTATAGTGTCGGC returned a PBM binding z-score of 1.03.

For GCTTACGGGTCAAAGGTTAAAGCATGAATAGAAT, the PBM binding z-score turned out to be 1.69.

The sequence CGTCCAAGGTCAAAGGTCAGCGAAGAGATGACGG registered a PBM binding z-score of 4.17.

Regarding ATCGAAAGGTCGACGAGGTGAGAATACACCGTTT, the PBM binding z-score was determined as 2.15.

CGTCCAAGGGCAATGCTAGGTCAGTGAAAGCATT yielded a PBM binding z-score of 1.08.

GCTTACGGGTCAAAAGTTATAGCATGAATAGAAT had a PBM binding z-score of 1.4.

CCTACTGGGCCACGAAAGGTGATTGATTCAGTGA: the PBM binding z-score came to 0.352.

CTATGTAGGTTAAGGGGGTCATTGAGTTTGAAAG showed a PBM binding z-score of 3.37.

The sequence ATCGAAAGGTCGTGAGGTGAGTTTACAGAAAGGC returned a PBM binding z-score of 2.01.

Turning to TCTACTTGGTCACGGAGGTCACACACGACGGGTA, the PBM binding z-score was 3.86.

Sequence TCGAGTAGGTTACGGGGGCGTTCAGGGATGAAGA came in with a PBM binding z-score of 2.99.

In turn, TATACAGGATCAAAGGCCAGAGTACGAATGTCGA yielded a PBM binding z-score of 1.27.

Sequence CCTAGTTGGTCAAGGTCCCACACGCTATAGGTAC showed a PBM binding z-score of 1.59.

CCCAGTAGGTTACGAGGGGGCATTCAGTGCGAAT had a PBM binding z-score of 1.71.

On to AGAATGGGGTTATTAAGATCAGGGAATTGCGGTC, for which the PBM binding z-score was 2.23.

The sequence ATCGAAAGGTCGTGAAGTGAGTATACAGAAAGGC yielded a PBM binding z-score of 1.75.

Sequence GCTGCTAGGTCAGGTTGGTCAGCTAACGGGTACG showed a PBM binding z-score of 0.974.

CCTTACGGGTCACTGACAGCTTATAGCATTTGGA showed a PBM binding z-score of 2.05.

AGAATGAGGTTAGCAAAGATCAGGGAAACGCTTG: the PBM binding z-score is -0.323.

The sequence CCTAGTTGGTCAGGGGGTCACACACCGGATATGA gave a PBM binding z-score of 3.05.

AGTCGGAGGACAAAGGTCAGAGCTACGCCAGTGA returned a PBM binding z-score of 3.93.
